# Assay results reported in PubChem BioAssay AID2680 (National Center for Advancing Translational Sciences (NCATS), 2010).
# This is one part of the list. A call without a number means that no potency is given here. Records with an inconclusive call do not appear. The source made the active and inactive calls. Calls follow the shape of the dose curve; as a rule, active = well fitted inhibition curve with a large enough effect; inconclusive = small, poorly fitted or top-dose-only effect; inactive = no such curve, though single readings can be large or run the other way.
# Molecular target: Glutathione-independent formaldehyde dehydrogenase (Pseudomonas putida) (UniProt P46154)
# Test: Counterscreen for JMJD2E Inhibitors: qHTS Assay for Inhibitors of Formaldehyde Dehydrogenase (FDH)
# Conditions: FDH enzyme assay, NADH fluorescence kinetic; series mostly up to 56.7 µM
# Experimental: This assay is a counterscreen for a related assay for inhibitors of JMJD2E. See AID 2147 for details. The JMJD2E assay utilized an FDH-coupled protocol. To screen for false positive results in the primary assay due to inhibition of the formaldehyde dehydrogenase coupled enzyme, an FDH-only assay was run using FDH as the enzyme (0.000025 U/uL final concentration) and 10 uM formaldehyde and 0.25 mM NAD+ as the substrate, and following the same fluidic protocol as described in AID 2147 for the coupled HTS assay. Actives in this assay are likely false positives of the primary HTS.
# Assay is initiated by dispensing 3 uL of enzyme solution (4/3x final concentration) into a 1,536-well assay plate using a nanoliter solenoid-based dispenser (Beckman-Coulter, Fullerton, CA). After pintool transfer of compound solution, the assay plate is incubated at room temperature for 10 minutes, followed by a 1 uL addition of 4x substrate solution to initiate the reaction (final assay volume of 4 uL). The plate is then manually transferred into the ViewLux reader for kinetic measurements.
# Glutathione-independent formaldehyde dehydrogenase (Pseudomonas putida), sequence (P46154 whole entry, looked up): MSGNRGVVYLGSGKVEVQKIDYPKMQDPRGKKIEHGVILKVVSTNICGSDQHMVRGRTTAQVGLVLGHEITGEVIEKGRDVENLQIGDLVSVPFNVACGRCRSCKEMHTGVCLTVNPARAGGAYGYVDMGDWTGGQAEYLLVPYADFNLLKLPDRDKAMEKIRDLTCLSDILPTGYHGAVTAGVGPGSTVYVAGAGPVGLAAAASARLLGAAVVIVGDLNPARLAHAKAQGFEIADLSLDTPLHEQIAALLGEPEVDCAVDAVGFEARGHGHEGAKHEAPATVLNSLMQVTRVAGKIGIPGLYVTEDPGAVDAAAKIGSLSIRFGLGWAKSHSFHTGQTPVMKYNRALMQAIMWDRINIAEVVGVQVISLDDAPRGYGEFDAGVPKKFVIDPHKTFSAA
row,Structure (SMILES),Potency
1,Cc1ccc(N2C(=O)CC(Sc3ncn[nH]3)C2=O)cc1 (configuration not stated),316 nM (active)
2,Oc1ccc(/C=C/c2c(F)cccc2F)c2cccnc12,inactive
3,Nc1ccc(Nc2cc(O)c3ncccc3c2)cc1,inactive
4,Oc1cccc2cc(-c3ccncc3)cnc12,inactive
5,COc1ccc(Cl)cc1CSc1ncn[nH]1,316 nM (active)
6,Oc1c(CN2CCCC2)cc(COCc2ccccc2)c2cccnc12,inactive
7,O=C1CC(Sc2ncn[nH]2)C(=O)N1c1ccccc1 (configuration not stated),316 nM (active)
